According to PubChem BioAssay AID2016 (NMMLSC, 2009):
In all, about 330,000 compounds went through this assay and about 1,700 (0.52%) were called active. Shown is part of a subset that was picked to be rich in actives. Values without a mark were called inactive.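 The calls were made as follows: active = GFP response versus DMSO above a set limit, roughly screen mean plus 3 SD (cut at about 180% in these data); inconclusive = fewer than 70 cells counted for a yeast strain; inactive = the rest.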

Assay: modulators of MEP2-GFP levels in yeast, primary screen, S. cerevisiae, multiplex flow cytometry, MLPCN library (AID 2016);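 also: median GFP fluorescence of the barcode-gated MEP2-GFP cells per well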
Settings: S. cerevisiae MEP2-GFP strain, 3 h, at 10 µM, stronger effect = higher value, 100% = DMSO control level
`Cc1nn(Cc2ccccc2)c(C)c1NS(=O)(=O)c1ccccc1` showed a GFP response vs DMSO of 111%.
In the case of `COc1ccccc1CN1CCCC(N2CCN(c3ccc(F)cc3)CC2)C1` (stereo not drawn), the GFP response vs DMSO is reported as 485% [may fluoresce violet] (active).
Compound `COc1ccc(/C=C/CN2CCN(Cc3ccc(C)cc3)C(CCO)C2)cc1` (stereo not drawn) has a GFP response vs DMSO of 104%.
Work on `CC(C)(C)NC(=O)C(c1ccco1)N(Cc1ccc2c(c1)OCO2)C(=O)Cn1nnc2ccccc21` (stereo not drawn) yielded a GFP response vs DMSO of 101%.
`Cc1ccc(C(=O)N/C(=C/C=C/c2ccccc2)C(=O)NCc2ccco2)cc1` showed a GFP response vs DMSO of 95.7%.
With `O=C(NCc1ccccc1Cl)C1CCN(S(=O)(=O)c2cccc3nonc23)CC1` the GFP response vs DMSO was 287% [may fluoresce violet] (active).
For `O=C(COc1cc2oc(=O)c3c(c2cc1Cl)CCC3)NCCCN1CCOCC1`, the GFP response vs DMSO was 113%.
`CC(=O)N1c2ccc(S(=O)(=O)NCCC(=O)N(C)C3CCCCC3)cc2CC1C` (stereo not drawn) showed a GFP response vs DMSO of 104%.
For `CCN(CCn1cccn1)C(=O)CC1C(=O)NCCN1Cc1cccc(OC)c1OC` (stereo not drawn), the GFP response vs DMSO was 100%.
Compound `OCC[C@H]1C[C@@H](O)[C@H](O)[C@]2(OCCCc3ccccc32)O1` has a GFP response vs DMSO of 96.7%.
`CSc1ncccc1C(=O)NCc1ccccc1Cl` gave a GFP response vs DMSO of 107%.
`O=C(CN1CCN(C/C=C/c2ccccc2)CC1)Nc1ccc(F)cc1F` showed a GFP response vs DMSO of 100%.
`Cc1cc(=O)oc2cc(OCC3CC(c4ccccc4Cl)=NO3)ccc12` (stereo not drawn) gave a GFP response vs DMSO of 100%.
Compound `CCc1ccc(S(=O)(=O)N/N=C\c2ccc([N+](=O)[O-])o2)cc1` has a GFP response vs DMSO of 105%.
For `CCOC(=O)N1CCN(C(=O)COc2ccc(Cl)cc2C)CC1`, the GFP response vs DMSO was 184% [may fluoresce violet] (active).
For `O=[N+]([O-])c1ccc(N2CCN(S(=O)(=O)c3ccc4ccccc4c3)CC2)cc1NCc1ccco1`, the GFP response vs DMSO was 91.1%.
With `Cn1c2ccccc2c2c(C(=O)N3CCN(c4ccc(F)cc4)CC3)cn(C3CCCC3)c(=O)c21` the GFP response vs DMSO was 116%.
Compound `O=C(CN1C(=O)c2cccnc2Oc2ccc(Cl)cc21)Nc1ccc(F)cc1` has a GFP response vs DMSO of 105%.
With `CCOc1cc(N2CCOCC2)c(OCC)cc1NC(=O)COc1cccc2cccnc12` the GFP response vs DMSO was 295% [may fluoresce violet] (active).
With `COc1ccc(CCNC(=O)CS(=O)(=O)Cc2nc(-c3ccc(C)cc3)oc2C)cc1OC` the GFP response vs DMSO was 186% (active).
For `C#CCCOC(=O)N1C2=NC(C(=O)OC)=C(C(=O)OC)[C@@H]3N(C)c4ccc(OC)cc4[C@]23C[C@H]1C(=O)OC`, the GFP response vs DMSO was 89.3%.
`COc1cc(CCC(=O)Nc2ccncc2Cl)cc(OC)c1OC` gave a GFP response vs DMSO of 101%.
Compound `C#CCOCCOCCOCCNc1nc(N2CCN(C(=O)C(Cc3ccc(O)cc3)n3cc(C(N)CC(C)C)nn3)CC2)nc(N2CCN(C(=O)C(Cc3ccc(O)cc3)n3cc(C(N)C(C)CC)nn3)CC2)n1` (stereo not drawn) has a GFP response vs DMSO of 93.7%.
Work on `COc1ccc(O[C@H]2C=C[C@@H](c3ccccc3)O[C@@H]2CO/N=C/C[C@@H]2C=C[C@H](OC(C)=O)[C@@H](COC(C)=O)O2)cc1` yielded a GFP response vs DMSO of 90%.
For `CCCS(=O)(=O)Nc1ccc(-c2cn3c(n2)SCC3)cc1`, the GFP response vs DMSO was 255% [may fluoresce violet] (active).
`Cc1ccc(SCCSc2ncccn2)cc1` gave a GFP response vs DMSO of 106%.
`Cc1ccc(C2(C)NC(=O)N(CC(=O)N3CC(=O)Nc4ccccc43)C2=O)cc1` (stereo not drawn) gave a GFP response vs DMSO of 95%.
For `COc1ccc(C(=O)NN(C)c2nc(-c3ccccc3)cc(C)c2S(C)(=O)=O)cc1`, the GFP response vs DMSO was 287% [may fluoresce violet] (active).
`Cc1cccc(C)c1NC(=O)c1ccc(CN2CCc3ccccc3C2)cc1` showed a GFP response vs DMSO of 101%.
With `Cn1c(COc2ccc(Cl)cc2)nc2ccccc2c1=O` the GFP response vs DMSO was 102%.
In the case of `Cc1ccc(F)c(NC(=O)CCc2ccccc2)c1`, the GFP response vs DMSO is reported as 93.7%.
In the case of `Cc1ccc(S(=O)(=O)Oc2ccc(/C=N/NC(=O)c3c(Cl)cnn3C)cc2)cc1`, the GFP response vs DMSO is reported as 98.8%.
Compound `O=C(Nc1ccccc1)c1ccc2nsnc2c1` has a GFP response vs DMSO of 100%.
In the case of `O=C(c1ccco1)N(Cc1nc2ccccc2c(=O)[nH]1)C1CCCC1`, the GFP response vs DMSO is reported as 271% [may fluoresce violet] (active).
`Cc1nn(C)c(C)c1C(C)NC(=O)c1ccc(OC2CCN(Cc3ccccn3)CC2)cc1` (stereo not drawn) showed a GFP response vs DMSO of 111%.
`Cc1cc(C)c2c(-c3ccc(F)cc3)c(C#N)c(=O)n(C)c2n1` gave a GFP response vs DMSO of 95.2%.
For `C=CCN1CC(C)/C(=N\O)CC1C` (stereo not drawn), the GFP response vs DMSO was 93.2%.
Work on `COCCN1C(=O)N[C@@H](c2ccccc2)C(C(=O)OC)=C1C` yielded a GFP response vs DMSO of 91.3%.
Work on `Cc1ccc2c(c1)N(CC(=O)NCCc1ccc(Cl)cc1)C(=O)c1cccnc1O2` yielded a GFP response vs DMSO of 110%.
`Nc1nc(Sc2ncccc2[N+](=O)[O-])n[nH]1` gave a GFP response vs DMSO of 96.3%.
In the case of `CN1CCN(C(=O)Cn2c(C(F)(F)F)nc3ccccc32)CC1`, the GFP response vs DMSO is reported as 103%.
For `CCOc1ccc2nc(N(CCN(C)C)C(=O)c3ccc4ccccc4c3)sc2c1`, the GFP response vs DMSO was 233% [may fluoresce violet] (active).
Work on `COc1ccc(-c2nc3ccccc3c(=O)n2CCc2ccc(O)cc2)cc1` yielded a GFP response vs DMSO of 103%.
In the case of `COc1ccc(Cn2c(C)c(C)c(C#N)c2NC(=O)Nc2ccc(F)cc2)cc1`, the GFP response vs DMSO is reported as 99.5%.
In the case of `CC(=O)C1=C(C)NC(=O)NC1c1ccc2c(c1)OCO2` (stereo not drawn), the GFP response vs DMSO is reported as 179% [may fluoresce violet] (active).
With `Cc1c(C#N)c(NC(=O)c2ccccc2)n(Cc2ccccc2)c1C` the GFP response vs DMSO was 93.8%.
Work on `CCOc1cc(N2CCOCC2)c(OCC)cc1NC(=O)c1ccc(C)s1` yielded a GFP response vs DMSO of 94.6%.
`CCOC(=O)Cn1c(=O)oc2cc(S(=O)(=O)N(C)Cc3ccco3)ccc21` showed a GFP response vs DMSO of 91.7%.
In the case of `CCC(=O)Nc1ccc(C(=O)N2CCN(C(=O)c3ccco3)CC2)cc1`, the GFP response vs DMSO is reported as 104%.
Work on `CCCCCCCCCCCCCCCC(=O)OC/C=C(C)/C=C/C=C(C)/C=C/C1=C(C)CCCC1(C)C` yielded a GFP response vs DMSO of 107%.
In the case of `CCC(=C/c1sc2ccc3ccccc3c2[n+]1C)/C=C1\Sc2ccc3ccccc3c2N1C`, the GFP response vs DMSO is reported as 285% (active).
For `Cc1ccc(OCC(=O)Nc2ccc(N3CCN(C(=O)c4ccco4)CC3)cc2)c(C)c1`, the GFP response vs DMSO was 229% [may fluoresce violet] (active).
Work on `O=C(OCC(=O)N1CCCCCC1)c1ccc(Cl)nc1` yielded a GFP response vs DMSO of 105%.
`CCN(Cc1cc2cc(C)ccc2[nH]c1=O)S(=O)(=O)c1ccccc1` gave a GFP response vs DMSO of 97.6%.
In the case of `O=C(Nc1ccc(F)c([N+](=O)[O-])c1)C1CC(=O)N(Cc2ccccc2)C1` (stereo not drawn), the GFP response vs DMSO is reported as 101%.
With `CCOC(=O)c1cnc(SCC(=O)NCc2ccco2)nc1N` the GFP response vs DMSO was 222% (active).
`CCC(C)(C)NC(=O)C(c1ccc(O)cc1)N(C(=O)Cn1nnc2ccccc21)c1ccc(NC(C)=O)cc1` (stereo not drawn) showed a GFP response vs DMSO of 93.5%.
Work on `O=C(NC1Cc2ccccc2C1)c1cc(COc2cccc(C(F)(F)F)c2)on1` yielded a GFP response vs DMSO of 104%.
Compound `CCCCc1c(O)nc2n(c1=O)CCS2` has a GFP response vs DMSO of 92.6%.
In the case of `CCn1c(=O)c([N+](=O)[O-])c(NCc2ccc3c(c2)OCO3)c2ccccc21`, the GFP response vs DMSO is reported as 94.2%.
In the case of `COCCOC(=O)C1=C(C)NC(=O)NC1c1cc2c(cc1Br)OCO2` (stereo not drawn), the GFP response vs DMSO is reported as 95.2%.
`CC(C)(C)C1CCC(C(=O)NCC(c2cccs2)N2CCOCC2)CC1` (stereo not drawn) gave a GFP response vs DMSO of 99%.
`O=C1N=C(N2CCOCC2)CS1` gave a GFP response vs DMSO of 99.2%.
`COc1ccccc1OCCNc1cc(N2CCOCC2)ccc1[N+](=O)[O-]` gave a GFP response vs DMSO of 106%.
For `CCCCC1N2CC3([N+](=O)[O-])CN1CC([N+](=O)[O-])(C2)C3(C)C` (stereo not drawn), the GFP response vs DMSO was 96.3%.
For `CC(=O)Nc1ccc(Nc2nc3c(S(=O)(=O)c4ccc(C)c(C)c4)nnn3c3ccccc23)cc1`, the GFP response vs DMSO was 103%.
`Cc1ccc(C2(c3ccc(C)cc3)NC(=O)N(Cc3c(C)noc3C)C2=O)cc1` showed a GFP response vs DMSO of 91.9%.
In the case of `Cc1ccc(N2C(=O)C3N=NN(CC(=O)N4N=C(c5cccc6ccccc56)CC4c4ccccc4)C3C2=O)cc1` (stereo not drawn), the GFP response vs DMSO is reported as 102%.
With `Oc1ccc(C2Nc3cccc4cccc(c34)N2)cc1` the GFP response vs DMSO was 184% (active).
Compound `CCS(=O)(=O)Nc1ccc(C2=NN(C(C)=O)C(c3cccs3)C2)cc1` (stereo not drawn) has a GFP response vs DMSO of 107%.
Compound `COc1ccc(S(=O)(=O)NC(C)C(=O)NCc2ccncc2)cc1Cl` (stereo not drawn) has a GFP response vs DMSO of 102%.
For `Cc1ccccc1NC(=O)C1CCCN(C(=O)NCc2ccccc2)C1` (stereo not drawn), the GFP response vs DMSO was 105%.
With `COCCN1C(=O)N[C@@H](CCc2ccccc2)[C@H](C(C)=O)[C@H]1C` the GFP response vs DMSO was 86.4%.
With `CCCN1C2CCCC1CC(NC(=O)c1cccc(OC)c1)C2` (stereo not drawn) the GFP response vs DMSO was 93.2%.
Compound `O=C(CNC(=O)c1ccccc1)Oc1ccc([N+](=O)[O-])cc1` has a GFP response vs DMSO of 109%.
In the case of `NC(=O)c1nsc(C(=O)N(CCCN2CCOCC2)C(C(=O)NC2CCCCC2)c2ccc(Cl)cc2)c1N` (stereo not drawn), the GFP response vs DMSO is reported as 238% [may fluoresce violet] (active).
With `O=C(CC1SC(N2CCOCC2)=NC1=O)Nc1ccccc1F` (stereo not drawn) the GFP response vs DMSO was 91.9%.
`CC(C)(C)C(=O)Nc1ccc(-c2cn3cccnc3n2)cc1` gave a GFP response vs DMSO of 119%.
Compound `Cc1ccc(-c2nc(CS(=O)(=O)CC(=O)NCc3ccc4c(c3)OCO4)c(C)o2)cc1` has a GFP response vs DMSO of 102%.
With `O=C(c1ccncc1)N1CCN(S(=O)(=O)c2cc(C(F)(F)F)cc(C(F)(F)F)c2)CC1` the GFP response vs DMSO was 103%.
With `Cc1c(NC(=O)c2c([N+](=O)[O-])cnn2C)c(=O)n(-c2ccccc2)n1C` the GFP response vs DMSO was 284% [may fluoresce violet] (active).
`Cc1c(NC(=O)Nc2cccc([N+](=O)[O-])c2)c(=O)n(-c2ccccc2)n1C` showed a GFP response vs DMSO of 103%.
With `CCOC(=O)C(CC)Sc1ncnc2c1nnn2-c1ccc(F)cc1` (stereo not drawn) the GFP response vs DMSO was 191% (active).
In the case of `CCOC(=O)N1CCN(S(=O)(=O)c2ccc(Br)cc2)CC1`, the GFP response vs DMSO is reported as 576% [may fluoresce violet] (active).
In the case of `CCOC(=O)c1nnn(-c2nonc2-n2cccc2)c1CN1CCOCC1`, the GFP response vs DMSO is reported as 92.2%.
`COc1ccccc1CN1CCN(Cc2cc(OC)c(OC)cc2OC)CC1` gave a GFP response vs DMSO of 114%.
In the case of `O=C(COC(=O)/C=C/c1cccc(Cl)c1)NCCc1ccccc1`, the GFP response vs DMSO is reported as 114%.
In the case of `COc1cc(C(=O)Nn2c(O)c(C3=c4ccccc4=NC3=O)sc2=S)ccc1O`, the GFP response vs DMSO is reported as 96.1%.
